The values that follow come from PubChem BioAssay.

Calls of active or inactive are those of the source.

Assay [1] concerns the target Albumin (Bos taurus) (UniProt P02769). The experiment in a line: bovine serum albumin binders on microarray, profiling panel, artefact control for SMM control protein annotation, biochemical, small-molecule microarray, Alexa647 label, 635/667 nm fluorescence (AID 1118).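 Note: score merges 667 nm emission intensity and signal-to-noise per printed compound spot.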 The conditions noted are these: BSA-A647 binding, fluorescence 635 nm, higher = more signal.
A short description of assay [2]: small-molecule microarray binders of probe aXIP, primary screen, biochemical, NeuroSMM set, 635/667 nm fluorescence (AID 1119).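 Note: probe is the protein aXip251-270 applied at 1 µg/mL to compound-printed slides; binding of probe to printed compounds measured as 667 nm fluorescence plus signal to noise.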 The conditions noted are these: higher = more signal, called active from +8 up or from −8 down.
Assay [3] is described as follows: small-molecule binders of probe aNOTCH3, primary screen, biochemical, small-molecule microarray, 635/667 nm fluorescence (AID 1120).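 Note: probe is a biotin-tagged antibody raised against NOTCH3 rather than NOTCH3 protein; score merges spot fluorescence near 667 nm with spot signal to noise.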 As to conditions: higher = more signal.
Assay [4] in a line: small-molecule binders of probe aNOTCH2, primary screen, biochemical, small-molecule microarray, 635/667 nm fluorescence (AID 1121).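 Note: score merges feature fluorescence read at 667 nm with its signal to noise.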 The conditions noted are these: higher = more signal.
Assay [5] has as its target Carbonic anhydrase 2 (Homo sapiens) (UniProt P00918). The experiment in a line: CAII small-molecule binders, profiling panel, biochemical, small-molecule microarray, Alexa647-labelled CAII (AID 1122). The conditions noted are these: CAII-A647 binding fluorescence, higher = more signal.
Assay [6] is described as follows: COS7 lysate on small-molecule microarray, probe aHis, 635 nm (AID 1123).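 Note: z-score combines 667nm fluorescence intensity with signal-to-noise per printed compound spot.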 As to conditions: COS7 cell lysate, fluorescence, higher = more signal.
A short description of assay [7]: compound binding in COS7 lysate, probe aLAP1, primary screen, cell lysate, small-molecule microarray (AID 1124).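 Note: lysate comes from COS7 cells expressing LAP1 and is applied at 0.3 µg/mL; score merges spot fluorescence near 667 nm with signal-to-noise over triplicate slides.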 The conditions noted are these: probe aLAP1, fluorescence, higher = more signal.
Assay [8] relates to Sam68 (KHDRBS1). The experiment in a line: Sam68 small-molecule binders, primary screen, biochemical, small-molecule microarray, 635 nm fluorescence (AID 1125).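 Note: score merges 667 nm channel intensity with signal to noise over triplicate slides.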 The conditions noted are these: small-molecule microarray binding, higher = more signal.
Assay [9] concerns Chordin-like protein 2 (CHRDL2). The experiment in a line: CHRDL2 small-molecule binders, primary screen, biochemical, small-molecule microarray, 635 nm fluorescence (AID 1126).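 Note: printed compound slides probed with Chrdl2 protein at 4 µg/mL for 1 h at 4 C; score merges 667 nm emission intensity with signal to noise over three replicate slides.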 The conditions noted are these: small-molecule microarray binding, fluorescence 635 nm; higher = more signal.
Assay [10] addresses Concanavalin-A (Canavalia ensiformis) (UniProt P02866). As to the kind of experiment: ConA small-molecule binders, primary screen, artefact control for SMM control protein annotation, biochemical, small-molecule microarray, Alexa647 label, 635 nm (AID 1127).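 Note: z combines 667 nm emission intensity with signal-to-noise across three replicate slides.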 The conditions noted are these: ConA-A647 binding fluorescence, higher = more signal.
Assay [11] in a line: anti-His antibody binders, primary screen, artefact control for SMM control protein annotation, biochemical, small-molecule microarray, 635 nm fluorescence (AID 1128).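 Note: score merges feature fluorescence with signal-to-noise for each printed compound spot.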 The conditions noted are these: anti-His Alexa647 antibody binding, higher = more signal.
Assay [12] has as its system Human papillomavirus type 1a E7 protein (residues 1-88). As to the kind of experiment: HPV1a E7 small-molecule binders, primary screen, biochemical, small-molecule microarray, residues 1-88, 635 nm (AID 1129). The conditions noted are these: small-molecule microarray binding, fluorescence 635 nm; higher = more signal.
Assay [13] deals with Focal adhesion kinase 1 (Homo sapiens) (UniProt Q05397). As to the kind of experiment: small-molecule microarray binders of FAK, primary screen, biochemical, 635/667 nm fluorescence, BSA, DTT (AID 1130).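 Note: composite of spot emission at 667 nm and signal to noise over triplicate slides.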 The conditions noted are these: PTK2 binding, 635 nm fluorescence, higher = more signal.
Assay [14] concerns Fibrinogen (Alexa647-labelled). The experiment in a line: fibrinogen binders on compound microarrays, profiling panel, artefact control for SMM control-protein annotation, biochemical, small-molecule microarray, 635/667 nm fluorescence (AID 1131).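 Note: z-score merges 667 nm fluorescence with per-spot signal-to-noise over triplicate slides.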 The conditions noted are these: fibrinogen-A647 binding fluorescence, higher = more signal.
Assay [15] has as its target Follistatin (Homo sapiens) (UniProt P19883). The experiment in a line: follistatin binders on small-molecule microarrays, primary screen, biochemical, small-molecule microarray, 635/667 nm fluorescence (AID 1132). As to conditions: FST binding, 635 nm fluorescence, higher = more signal.
Assay [16] deals with Fibroblast growth factor 2 (Homo sapiens) (UniProt P09038). As to the kind of experiment: FGF2 binders on small-molecule microarrays, primary screen, biochemical, small-molecule microarray, 635/667 nm fluorescence (AID 1133). As to conditions: small-molecule microarray binding, FGF2, fluorescence 635/667; higher = more signal.
A short description of assay [17]: mitochondrial membrane potential change in A549 cells, profiling panel, cell-based, JC-1 fluorescence, basal, 24 h, 100 nL (AID 1138).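 Note: A549 lung adenocarcinoma cells under basal conditions with no added stimulus; test concentration not given here.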 The conditions noted are these: higher = more signal.
For assay [18], the system named is Lefty1. The experiment in a line: Lefty1 binders on small-molecule microarrays, primary screen, biochemical, small-molecule microarray, 635/667 nm fluorescence (AID 1139). As to conditions: small-molecule microarray binding, fluorescence 635/667; higher = more signal.
Assay [19] deals with wheat germ agglutinin (Triticum aestivum), Alexa647-labelled. As to the kind of experiment: wheat germ agglutinin binders on compound microarrays, profiling panel, artefact control for SMM control-protein annotation, biochemical, small-molecule microarray, 635/667 nm fluorescence (AID 1140).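 Note: score merges 667 nm feature emission with signal to noise over triplicate slides.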 The conditions noted are these: WGA-A647 binding, 635 nm fluorescence, higher = more signal.

Assay [20] concerns the target Luciferin 4-monooxygenase (Photinus pyralis) (UniProt P08659). As to the kind of experiment: firefly luciferase enzyme inhibitors, primary screen, biochemical, luminescence, purified enzyme, 2006 set (AID 1141).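 Note: cell-free assay with purified firefly luciferase at 100 ng per well in PBS; test concentration not given here.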 As to conditions: SteadyGlo luminescence, 30 min, higher = more signal, called active from +8 up or from −8 down.

Concanavalin-A (Canavalia ensiformis), sequence (P02866 whole entry, looked up): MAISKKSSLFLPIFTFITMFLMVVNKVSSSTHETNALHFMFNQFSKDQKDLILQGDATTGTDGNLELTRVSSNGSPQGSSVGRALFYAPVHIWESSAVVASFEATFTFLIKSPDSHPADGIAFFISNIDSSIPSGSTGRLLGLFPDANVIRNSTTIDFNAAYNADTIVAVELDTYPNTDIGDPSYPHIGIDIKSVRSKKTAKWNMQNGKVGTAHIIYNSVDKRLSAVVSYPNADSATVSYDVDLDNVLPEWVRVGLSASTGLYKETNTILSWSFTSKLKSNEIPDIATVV
Fibroblast growth factor 2 (Homo sapiens), sequence (P09038 whole entry, looked up): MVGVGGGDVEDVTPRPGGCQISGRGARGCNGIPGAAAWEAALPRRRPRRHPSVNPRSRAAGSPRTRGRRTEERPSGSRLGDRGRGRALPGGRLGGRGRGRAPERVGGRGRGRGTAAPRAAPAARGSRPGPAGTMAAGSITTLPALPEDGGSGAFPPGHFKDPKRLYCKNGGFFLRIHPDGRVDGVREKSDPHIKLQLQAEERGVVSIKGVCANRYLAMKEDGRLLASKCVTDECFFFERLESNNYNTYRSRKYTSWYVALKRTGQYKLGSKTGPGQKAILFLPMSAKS
Albumin (Bos taurus), sequence (P02769 whole entry, looked up): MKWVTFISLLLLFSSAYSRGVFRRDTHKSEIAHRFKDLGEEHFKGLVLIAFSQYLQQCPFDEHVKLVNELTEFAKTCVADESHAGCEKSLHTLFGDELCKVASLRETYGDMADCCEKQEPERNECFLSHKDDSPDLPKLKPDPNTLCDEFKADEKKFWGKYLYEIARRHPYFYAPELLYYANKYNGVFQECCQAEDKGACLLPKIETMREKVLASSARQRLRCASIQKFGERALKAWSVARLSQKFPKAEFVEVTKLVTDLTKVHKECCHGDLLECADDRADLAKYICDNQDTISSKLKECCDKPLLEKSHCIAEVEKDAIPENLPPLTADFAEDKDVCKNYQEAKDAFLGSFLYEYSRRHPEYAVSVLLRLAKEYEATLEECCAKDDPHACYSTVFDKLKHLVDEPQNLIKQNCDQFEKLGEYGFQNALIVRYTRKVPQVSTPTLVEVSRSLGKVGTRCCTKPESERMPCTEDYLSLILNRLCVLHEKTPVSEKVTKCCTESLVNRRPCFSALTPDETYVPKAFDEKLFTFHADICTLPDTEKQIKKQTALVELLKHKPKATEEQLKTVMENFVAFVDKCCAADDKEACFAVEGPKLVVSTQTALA
Focal adhesion kinase 1 (Homo sapiens), sequence (Q05397 whole entry, looked up): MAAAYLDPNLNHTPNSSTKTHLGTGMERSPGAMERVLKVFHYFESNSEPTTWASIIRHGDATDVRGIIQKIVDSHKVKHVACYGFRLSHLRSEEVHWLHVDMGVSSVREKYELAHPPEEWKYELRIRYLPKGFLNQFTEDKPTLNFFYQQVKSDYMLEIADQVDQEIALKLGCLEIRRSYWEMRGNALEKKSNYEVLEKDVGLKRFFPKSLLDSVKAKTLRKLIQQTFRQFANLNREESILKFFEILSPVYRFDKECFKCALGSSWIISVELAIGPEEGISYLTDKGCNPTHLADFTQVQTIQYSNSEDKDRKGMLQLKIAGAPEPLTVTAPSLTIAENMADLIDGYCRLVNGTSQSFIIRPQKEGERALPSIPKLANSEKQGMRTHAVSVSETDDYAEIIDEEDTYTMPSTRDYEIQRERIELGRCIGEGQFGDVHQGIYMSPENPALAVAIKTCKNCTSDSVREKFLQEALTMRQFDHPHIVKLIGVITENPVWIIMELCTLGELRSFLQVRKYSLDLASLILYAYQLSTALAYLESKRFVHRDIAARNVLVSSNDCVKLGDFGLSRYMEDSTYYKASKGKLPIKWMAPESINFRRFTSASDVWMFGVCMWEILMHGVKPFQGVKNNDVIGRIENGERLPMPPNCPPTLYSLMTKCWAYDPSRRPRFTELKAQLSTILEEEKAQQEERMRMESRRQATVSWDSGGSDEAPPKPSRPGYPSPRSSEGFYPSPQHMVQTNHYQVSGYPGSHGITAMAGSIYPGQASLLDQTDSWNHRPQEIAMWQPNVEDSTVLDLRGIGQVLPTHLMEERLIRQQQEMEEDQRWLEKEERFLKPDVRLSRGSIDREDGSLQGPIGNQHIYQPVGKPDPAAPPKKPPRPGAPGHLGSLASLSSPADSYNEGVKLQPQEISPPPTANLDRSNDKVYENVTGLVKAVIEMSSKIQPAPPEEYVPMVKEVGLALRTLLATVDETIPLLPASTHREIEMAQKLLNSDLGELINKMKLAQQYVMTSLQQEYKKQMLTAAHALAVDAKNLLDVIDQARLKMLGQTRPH
Follistatin (Homo sapiens), sequence (P19883 whole entry, looked up): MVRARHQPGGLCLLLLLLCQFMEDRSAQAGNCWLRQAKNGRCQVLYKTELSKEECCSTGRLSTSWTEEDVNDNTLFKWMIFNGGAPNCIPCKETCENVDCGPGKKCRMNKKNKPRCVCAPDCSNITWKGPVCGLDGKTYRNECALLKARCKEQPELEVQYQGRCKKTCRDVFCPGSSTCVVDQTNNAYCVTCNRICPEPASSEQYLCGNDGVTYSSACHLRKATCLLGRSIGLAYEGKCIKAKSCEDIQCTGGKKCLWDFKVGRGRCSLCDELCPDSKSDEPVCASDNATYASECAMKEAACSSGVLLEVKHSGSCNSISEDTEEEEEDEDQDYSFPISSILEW
Luciferin 4-monooxygenase (Photinus pyralis), sequence (P08659 whole entry, looked up): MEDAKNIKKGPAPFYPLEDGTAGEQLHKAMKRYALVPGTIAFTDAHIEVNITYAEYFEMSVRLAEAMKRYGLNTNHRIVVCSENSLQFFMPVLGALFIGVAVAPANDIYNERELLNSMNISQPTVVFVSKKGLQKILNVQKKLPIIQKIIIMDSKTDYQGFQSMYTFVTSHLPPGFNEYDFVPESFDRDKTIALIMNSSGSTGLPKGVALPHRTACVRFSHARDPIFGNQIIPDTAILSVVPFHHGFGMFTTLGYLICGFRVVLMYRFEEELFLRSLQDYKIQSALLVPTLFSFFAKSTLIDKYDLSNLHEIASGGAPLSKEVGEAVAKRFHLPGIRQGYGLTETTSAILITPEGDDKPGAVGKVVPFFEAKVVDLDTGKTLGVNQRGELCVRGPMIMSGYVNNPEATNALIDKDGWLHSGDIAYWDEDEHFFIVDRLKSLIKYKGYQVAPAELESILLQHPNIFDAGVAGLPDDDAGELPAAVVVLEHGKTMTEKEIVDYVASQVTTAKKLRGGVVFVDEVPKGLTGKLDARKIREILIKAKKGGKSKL

With `COc1cc2c(cc1O)C(c1cccs1)N(Cc1cccc(OC(F)(F)F)c1)CC2` (stereo not given), the composite z-score in [1] was 0.899; in assay [3], -0.128; in assay [4], -0.148; in assay [5] it was 0.78; in [6] it was 2.6; in assay [7], 0.336. In addition, the composite z-score in assay [8] was 1.15; in assay [9], 0.375; in [10], 0.127; in assay [11], 2.17; in [12], 0.733; in assay [13] it was 0.758. The composite z-score was 0.173 in [14]; 0.457 in assay [15]; 0.252 in assay [16]; -0.196 in [18]; 0.84 in [19]. For the same molecule, the composite Z-score in assay [2] was 0.934 (inactive). Also, the z-score was -0.0263 in assay [17] and -0.619 (inactive) in [20].
As for `COc1ccc([Si](C)(C)[C@@H]2[C@@H](CC(=O)N3CCC[C@H]3CO)O[C@]3(C(=O)N(Cc4cccc(I)c4)c4ccccc43)[C@H]2C)cc1`, the composite z-score in [1] is -0.392; in assay [3], 0.175; in assay [4] it was -0.0956; in [5] it was 0.644; in [6] it was 0.066; in assay [7] it was 0.0817. Also, the composite z-score in assay [8] was 1.31; in assay [9], 1.45; in [10], 0.938; in assay [11] it was 2.04; in assay [12] it was 0.781; in assay [13], -0.204. For the same molecule, the composite z-score is 0.591 in assay [14]; 1.39 in [15]; 1.76 in [16]; 1.64 in assay [18]; 0.481 in [19]. Moreover, the composite Z-score in assay [2] is 0.119 (inactive). In addition, the z-score in [17] is -0.77; in assay [20], -0.368 (inactive).
As for `CN1C(=O)C2C=CC(C(O)c3c(F)cccc3Cl)N(NC(=O)OC(C)(C)C)C2C1=O` (stereo not given), the composite z-score in assay [1] was 0.972; in assay [3], -0.0362; in [4], 0.109; in assay [5], 0.572; in assay [6], 2.75; in assay [7] it was 0.67. In addition, the composite z-score in assay [8] is 1.22; in assay [9], -0.729; in assay [10], 0.918; in assay [11], 1.11; in assay [12], 1.09; in assay [13], 0.427. Moreover, the composite z-score in assay [14] was 1.01; in [15] it was 0.453; in assay [16], -0.174; in [18], -0.242; in [19] it was 0.634. Besides, the composite Z-score in assay [2] is 2.18 (inactive). Moreover, the z-score in assay [17] is 0.584; in assay [20] it was 0.682 (inactive).
For `CCCC=C(CCC)[C@@H](NC(=O)OCC(C)C)c1ccccc1`, the composite z-score in assay [1] is 0.923; in assay [3], 1.03; in assay [4], -0.0141; in [5], 0.611; in assay [6] it was 1.6; in assay [7] it was -0.182. The composite z-score in assay [8] is 1.31; in [9], -1.42; in assay [10], 1.1; in assay [11], 0.665; in assay [12], 1.15; in assay [13], 0.172. For the same molecule, the composite z-score in assay [14] was 0.471; in [15] it was 0.978; in assay [16], 0.16; in [18], 0.822; in [19], 0.126. Moreover, the composite Z-score in assay [2] is -0.254 (inactive). Besides, the figures for the z-score in [17] and in [20] were -0.138 and 0.936 (inactive), respectively.
As for `COCCOC(=O)N1C(=O)[C@@]2(c3cc(C#CCCO)ccc31)[C@H](c1ccc(O)cc1)N1[C@H](c3ccccc3)[C@H](c3ccccc3)OC(=O)[C@H]1[C@@H]2C(=O)N1CCN(c2ncccn2)CC1`, the composite z-score in assay [1] worked out at 0.435; in [3], 1.28; in [4], 0.51; in assay [5], 0.183; in assay [6] it was 2.92; in [7], 0.782. Besides, the composite z-score was 1.29 in [8]; 0.677 in assay [9]; 1.16 in assay [10]; 1.34 in assay [11]; 1.25 in assay [12]; 1.26 in assay [13]. The composite z-score in [14] came to 0.959; in assay [15], 1; in [16], 0.986; in assay [18], 0.883; in assay [19], 0.932. Besides, the composite Z-score in [2] was 0.982 (inactive). Also, the values for the z-score in assay [17] and in assay [20] were 0.00649 and 0.832 (inactive), respectively.
